Measurements: PubChem BioAssay AID1159580 (chemical genetic matrix, 2015)
Values joined by “and” are separate entries in the source; they are usually repeats but may differ in a detail not shown here. Identical values can stand only once. Among all 5,500 compounds or so, about 2,000 (36%) were called active. About 18% were inconclusive and are not listed. No stated cut-off is given here; in the data, active means normalized growth mostly below about 0.91 (no sharp cut-off); inconclusive means no clear call, values can overlap the other calls; inactive means mostly above about 0.92. Some of the results follow.

Assay: chemical genetic growth profiling, strain panel (AID 1159580);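 further: tested at 20 µM; growth read once vehicle control cultures reached saturation at 30 °C; 1 = growth at the plate median or of vehicle wells; lower values mean less growth of the strain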
Conditions: growth OD

Measured: normalized growth

CC(C(=O)O)c1cccc(C(=O)c2ccccc2)c1 (stereo not drawn)
inactive: S. cerevisiae deletion strains, locus YJR075W, strain HOC1, hits give low values 1 and 1.06 | S. cerevisiae deletion strains, locus YKL009W, strain mrt4, hits give low values 0.982 | S. cerevisiae deletion strains, locus YKL068W, hits give low values 0.971 | S. cerevisiae deletion strains, locus YKL085W, strain MDH1 (second series), hits give low values 0.968 | S. cerevisiae deletion strains, locus YKL085W, strain MDH1, hits give low values 0.968 | S. cerevisiae deletion strains, locus YKL160W, strain elf1, hits give low values 0.978 | S. cerevisiae deletion strains, locus YKL190W, strain CNB1, hits give low values 0.994 | S. cerevisiae deletion strains, locus YKR001C, strain vps1, hits give low values 0.992 | S. cerevisiae deletion strains, locus YKR026C, strain gcn3, hits give low values 0.984 | S. cerevisiae deletion strains, locus YKR091W, strain srl3, hits give low values 0.989 | S. cerevisiae deletion strains, locus YLL001W, strain dnm1, hits give low values 0.984 | S. cerevisiae deletion strains, locus YLL026W, hits give low values 0.982 | S. cerevisiae deletion strains, locus YLL041C, strain sdh2, hits give low values 1.01 | S. cerevisiae deletion strains, locus YLR027C, strain aat2, hits give low values 0.991 | S. cerevisiae deletion strains, locus YLR039C, strain RIC1, hits give low values 0.993 | S. cerevisiae deletion strains, locus YLR058C, strain SHM2, hits give low values 0.997 | S. cerevisiae deletion strains, locus YLR102C, strain apc9, hits give low values 0.974 | S. cerevisiae deletion strains, locus YLR113W, strain HOG1, hits give low values 1.02 | S. cerevisiae deletion strains, locus YLR221C, strain rsa3, hits give low values 1.01 | S. cerevisiae deletion strains, locus YLR258W, strain gsy2, hits give low values 0.987 | S. cerevisiae deletion strains, locus YLR262C, strain YPT6 (second series), hits give low values 0.987 | S. cerevisiae deletion strains, locus YLR262C, strain YPT6, hits give low values 0.968 | S. cerevisiae deletion strains, locus YLR268W, strain sec22, hits give low values 0.972 | S. cerevisiae deletion strains, locus YLR320W, strain mms22, hits give low values 0.971 | S. cerevisiae deletion strains, locus YLR330W, strain CHS5, hits give low values 0.985 | S. cerevisiae deletion strains, locus YLR342W, strain FKS1 (second series), hits give low values 1.01 | S. cerevisiae deletion strains, locus YLR342W, strain FKS1, hits give low values 1 | S. cerevisiae deletion strains, locus YLR357W, strain rsc2, hits give low values 0.933 | S. cerevisiae deletion strains, locus YLR370C, strain arc18, hits give low values 0.979 | S. cerevisiae deletion strains, locus YLR371W, strain rom2, hits give low values 0.978 | S. cerevisiae deletion strains, locus YLR384C, strain iki3, hits give low values 0.963 | S. cerevisiae deletion strains, locus YLR418C, strain cdc73, hits give low values 0.971 | S. cerevisiae deletion strains, locus YML016C, strain PPZ1, hits give low values 0.996 | S. cerevisiae deletion strains, locus YML032C, strain rad52, hits give low values 0.996 | S. cerevisiae deletion strains, locus YML120C, strain ndi1, hits give low values 0.994 | S. cerevisiae deletion strains, locus YML124C, strain tub3, hits give low values 0.971 | S. cerevisiae deletion strains, locus YMR058W, strain fet3, hits give low values 0.995 | S. cerevisiae deletion strains, locus YMR078C, strain ctf18, hits give low values 0.959 | S. cerevisiae deletion strains, locus YMR125W, strain sto1, hits give low values 0.991 | S. cerevisiae deletion strains, locus YMR129W, hits give low values 0.981 | S. cerevisiae deletion strains, locus YMR205C, strain PFK2, hits give low values 0.985 | S. cerevisiae deletion strains, locus YMR223W, strain ubp8, hits give low values 0.976 | S. cerevisiae deletion strains, locus YMR231W, strain pep5, hits give low values 0.985 | S. cerevisiae deletion strains, locus YMR307W, strain GAS1, hits give low values 0.995 | S. cerevisiae deletion strains, locus YNL067W, strain RPL9B, hits give low values 1.04 | S. cerevisiae deletion strains, locus YNL071W, strain lat1, hits give low values 0.997 | S. cerevisiae deletion strains, locus YNL175C, strain NOP13, hits give low values 1.02 | S. cerevisiae deletion strains, locus YNL183C, strain NPR1, hits give low values 0.955 | S. cerevisiae deletion strains, locus YNL197C, strain WHI3, hits give low values 0.992 | S. cerevisiae deletion strains, locus YNL209W, strain ssb2, hits give low values 0.999 | S. cerevisiae deletion strains, locus YNL224C, strain SQS1, hits give low values 0.997 | S. cerevisiae deletion strains, locus YNL233W, strain BNI4, hits give low values 1.05 | S. cerevisiae deletion strains, locus YNL248C, strain rpa49, hits give low values 0.968 | S. cerevisiae deletion strains, locus YNL250W, strain rad50, hits give low values 0.927 | S. cerevisiae deletion strains, locus YNL271C, strain bni1, hits give low values 0.956 | S. cerevisiae deletion strains, locus YNL298W, strain CLA4, hits give low values 0.973 | S. cerevisiae deletion strains, locus YNL307C, strain MCK1, hits give low values 0.978 | S. cerevisiae deletion strains, locus YNL322C, strain KRE1 (second series), hits give low values 0.953 | S. cerevisiae deletion strains, locus YNL322C, strain KRE1, hits give low values 0.994 and 1.03 | S. cerevisiae deletion strains, locus YNR049C, strain mso1, hits give low values 0.995 | S. cerevisiae deletion strains, locus YNR052C, strain pop2, hits give low values 0.958 | S. cerevisiae deletion strains, locus YOL006C, strain TOP1, hits give low values 1.06 | S. cerevisiae deletion strains, locus YOL012C, strain htz1 1.22 | S. cerevisiae deletion strains, locus YOL147C, strain pex11, hits give low values 0.977 | S. cerevisiae deletion strains, locus YOR001W, strain rrp6, hits give low values 1 | S. cerevisiae deletion strains, locus YOR061W, strain CKA2, hits give low values 1 | S. cerevisiae deletion strains, locus YOR069W, strain VPS5, hits give low values 0.987 | S. cerevisiae deletion strains, locus YOR070C, strain gyp1, hits give low values 0.985 | S. cerevisiae deletion strains, locus YOR080W, strain dia2, hits give low values 0.996 | S. cerevisiae deletion strains, locus YOR083W, strain WHI5 (second series), hits give low values 1.02 | S. cerevisiae deletion strains, locus YOR083W, strain WHI5, hits give low values 0.918 | S. cerevisiae deletion strains, locus YOR106W, strain vam3, hits give low values 0.963 | S. cerevisiae deletion strains, locus YOR136W, strain idh2, hits give low values 0.988 | S. cerevisiae deletion strains, locus YOR144C, strain elg1, hits give low values 0.98 | S. cerevisiae deletion strains, locus YOR184W, strain ser1, hits give low values 0.977 | S. cerevisiae deletion strains, locus YOR231W, strain MKK1, hits give low values 1.04 | S. cerevisiae deletion strains, locus YOR265W, strain rbl2, hits give low values 0.999 | S. cerevisiae deletion strains, locus YOR270C, strain vph1, hits give low values 1 | S. cerevisiae deletion strains, locus YOR290C, strain snf2, hits give low values 0.985 | S. cerevisiae deletion strains, locus YOR316C, strain cot1, hits give low values 0.968 | S. cerevisiae deletion strains, locus YPL051W, strain arl3, hits give low values 0.966 | S. cerevisiae deletion strains, locus YPL055C, strain LGE1, hits give low values 1.1 | S. cerevisiae deletion strains, locus YPL078C, strain atp4, hits give low values 0.972 | S. cerevisiae deletion strains, locus YPL106C, strain sse1, hits give low values 0.962 | S. cerevisiae deletion strains, locus YPL240C, strain hsp82, hits give low values 0.994 | S. cerevisiae deletion strains, locus YPL241C, strain CIN2, hits give low values 0.993 | S. cerevisiae deletion strains, locus YPL256C, strain CLN2, hits give low values 1.02 | S. cerevisiae deletion strains, locus YPR119W, strain clb2, hits give low values 0.963 | S. cerevisiae deletion strains, locus YPR141C, strain kar3, hits give low values 0.973 | S. cerevisiae deletion strains, locus YPR163C, strain tif3, hits give low values 0.979 | S. cerevisiae deletion strains, locus YPR167C, strain met16, hits give low values 0.977 | S. cerevisiae deletion strains, strain wtn01, hits give low values 0.971 | S. cerevisiae strains, strain wild type, hits give low values 1
